Inconclusive results are not listed. A number with no mark means an inactive call. Calls of active or inactive are those of the source. Calls follow the shape of the dose curve; as a rule, active = well fitted curve in the direction sought with a large enough effect; inconclusive = small, poorly fitted or top-dose-only effect, or another doubt; inactive = no such curve, though single readings can be large or run the other way.

The text below walks through data of PubChem BioAssay (NCATS).
% is scaled to controls: 0 for no effect and ±100 for the full control effect; potency is read from the fitted curve at half-maximal effect.

The nature of this experiment: Cytotoxicity counterscreen for NFkB agonists and antagonists (AID 624476).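 Also: cells exposed to compound for 48 hours.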 The following applies: NFkB reporter cell line viability counterscreen; series mostly up to 46.1 µM; activity change, negative = cytotoxicity: at the top concentration. In general terms: The purpose of a counterscreen is to sort out artefacts and off-target activity.
For the compound `CCCS(=O)(=O)Nc1ccc(F)c(C(=O)c2c[nH]c3ncc(-c4ccc(Cl)cc4)cc23)c1F`, the Potency was 20.9 µM (active).
Turning to `NC(=O)c1ccc(I)c([N+](=O)[O-])c1`, the “activity change, negative = cytotoxicity” value is -3.53%.
Turning to `COc1ccc(CCN2CCN(CCCc3ccccc3)CC2)cc1OC`, the “activity change, negative = cytotoxicity” value is -0.698%.
`O=C1[C@H](Cc2ccc(O)cc2)N2C(=O)CCN(C(=O)NCc3ccccc3)[C@H]2CN1Cc1cccc2ccccc12`: the “activity change, negative = cytotoxicity” value was -8.98%.
`CC1(C)Cc2c(-c3ccccc3)c(-c3ccc(Cl)cc3)c(CC(=O)O)n2C1`: the Potency was 20.9 µM (active).
`CCOc1ccc(Cc2cc([C@@H]3O[C@H](CO)[C@@H](O)[C@H](O)[C@@H]3O)ccc2Cl)cc1`: the “activity change, negative = cytotoxicity” value was -1%.
Same read-out and setting: the figure for `OC[C@H](Cc1ccccc1)Nc1nc(Oc2ccc3c(c2)CCC3)nc2c1ncn2Cc1ccc(-c2ccccc2)cc1` is -25.3%; for `Cc1cc(-c2ccc(CC(=O)Nc3ccc(-c4cccnc4)cc3)cc2)ccn1` it is -3.6%.
As to `CC(C)c1onc(-c2c(Cl)cccc2Cl)c1COc1ccc(/C=C/c2cccc(C(=O)O)c2)c(Cl)c1`, the Potency was 11.8 µM (active).
For `Cc1ccc(NC(=O)c2cccc(C(C)(C)C#N)c2)cc1Nc1ccc2ncn(C)c(=O)c2c1`, the “activity change, negative = cytotoxicity” value is -20.1%.
With `CCOc1cc(C=C2C(=O)N(c3ccccc3)N=C2C)cc(Cl)c1OCC(=O)OC`, the “activity change, negative = cytotoxicity” value is -0.12%.
Take `C[C@@H]1C[C@H]2[C@@H]3CCC4=CC(=O)C=C[C@]4(C)C3(F)[C@@H](O)C[C@]2(C)[C@@]1(O)C(=O)CO` (stereo partly specified): the “activity change, negative = cytotoxicity” value was -0.475%.
On the same count and under the same terms, the figure for `Nc1ncnc2nc(-c3ccc(N4CCOCC4)nc3)cc(-c3cccc(Br)c3)c12` is -3.55%.
Turning to `Cc1c(CN2CCN(C(=O)C(C)C)CC2)sc2c(N3CCOCC3)nc(-c3cnc(N)nc3)nc12`, the Potency was 0.148 µM (active).
For the compound `COc1cc2c(cc1OC)CN(CCc1ccc(NC(=O)c3cccc4c(=O)c5cccc(OC)c5[nH]c34)cc1)CC2`, the “activity change, negative = cytotoxicity” value is 3.47%.
Same read-out and setting: the figure for `O=S(=O)(N=Cc1c(O)ccc2ccccc12)c1cccs1` is -7.21%.
